Data taken from PubChem BioAssay.
Where “and” joins values, the source holds several entries; their conditions need not be identical. Identical values can stand only once. Calls of active or inactive are those of the source.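 Rule for the calls, unless noted: active = z-score of at least 1.8 in each of two replicates, scored against plate mean and spread of sample wells; inactive = the rest.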

Assays:
[1] = sensitizers of A549 cells to miR-34 induction, primary screen, imaging, A549 dox-inducible miR-34, nuclei and caspase counts (AID 1347080;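 active = compounds whose cell count with miR-34 switched on is under 0.7 times the count with it off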); settings: A549 miR-34 inducible, Hoechst nuclei count, 48 h
[2] = viability rescue of complex I mutant cybrids, primary screen, cell-based, galactose medium, ATP luminescence (AID 1645843); settings: complex I mutant cybrid cells, 72 h, stronger effect = higher value;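 note: positive z means more ATP and so rescue of galactose-driven cybrid death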
[3] = circadian clock period modulators, cell-based, LOPAC library, luminescence reporter (AID 2774; call rule not given here;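 note: values are relative to mean of DMSO wells on each plate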); settings: circadian reporter cells, at 7 µM, actives lie on both sides
[4] = tested on: Hepatitis C virus NS3 helicase; experiment: HCV NS3 helicase inhibitors, primary screen, biochemical, fluorescence polarization, LOPAC1280 library (AID 687035; in the data active = inhibition above about 37%); settings: Purified HCV NS3 helicase, Cy5-dT15 ssDNA binding fluorescence polarization; stronger effect = higher value; concentration not given here
[5] = Cy5 fluorescence quenching or enhancement artefacts, artefact control for HCV NS3 helicase inhibitor project, biochemical, LOPAC1280 (AID 687037; call rule not given here); settings: Cy5-DNA-NS3h complex fluorescence interference counterscreen
[6] = stronger effect = lower value, cell number ratio, induced over uninduced
[7] = measured here: relative caspase fold change +Dox/-Dox
[8] = measured here: total cells with miR-34 induction, stronger effect = lower value
[9] = measured here: total cells without miR-34 induction

| SMILES | fold change [1, 6] | fold change [1, 7] | cell count [1, 8] | cell count [1, 9] | z-score [2] | period change [3] | inhibition [4] | fluorescence ratio (interference) [5] |
| --- | --- | --- | --- | --- | --- | --- | --- | --- |
| CC[C@]1(O)CC2CN(CCc3c([nH]c4ccccc34)[C@@](C(=O)OC)(c3cc4c(cc3OC)N(C=O)C3[C@@](O)(C(=O)OC)C(OC(C)=O)[C@]5(CC)C=CCN6CC[C@]43C65)C2)C1 (some centres undefined) | 0.746 (inactive) | 1.38 | 1340 | 1800 | -1.05 (inactive) | – | – | – |
| CNC(=O)[C@H]1O[C@@H](n2cnc3c(NCc4ccc(I)cc4)nc(Cl)nc32)[C@H](O)[C@@H]1O | 1.02 (inactive) | 1.05 | 5610 | 5510 | 1.29 (inactive) | – | – | – |
| CC=C1C2C=C(C)C[C@]1(N)c1ccc(=O)[nH]c1C2 | 0.883 (inactive) | 1.22 | 10100 | 11400 | 0.9 (inactive) | – | – | – |
| O=C1NC(=O)c2c1c(-c1ccccc1)cc1[nH]c3ccc(O)cc3c21 | 0.992 (inactive) and 1.16 (inactive) | 0.466 and 1.08 | 2060 and 2860 | 2080 and 2470 | -1.27 (inactive) and -0.655 (inactive) | – | – | – |
| CC(C)CC(NC(=O)C(O)C(N)Cc1ccccc1)C(=O)O (centres undefined) | 0.913 (inactive) | 1.61 | 8460 | 9270 | 0.29 (inactive) | – | – | – |
| CC1CNc2c(cccc2S(=O)(=O)NC(CCCN=C(N)N)C(=O)N2CCC(C)CC2C(=O)O)C1 (centres undefined) | 0.968 (inactive) | 1.83 | 10100 | 10500 | 0.935 (inactive) | – | – | – |
| COC1OC2O[C@@]3(C)CCC4C(C)CCC(C1C)[C@@]24OO3 (some centres undefined) | 0.961 (inactive) | 0.771 | 9270 | 9650 | -0.035 (inactive) | – | – | – |
| CC(=O)C1CCC2C3CCC4=CC(=O)CC[C@]4(C)C3CC[C@]12C (some centres undefined) | 0.861 (inactive) | 1.42 | 7200 | 8360 | -0.365 (inactive) | – | – | – |
| C=CC1=C(C(=O)O)N2C(=O)C(NC(=O)C(=NOCC(=O)O)c3csc(N)n3)C2SC1 (centres undefined) | 0.923 (inactive) | 0.894 | 8710 | 9440 | 0.065 (inactive) | – | – | – |
| [Cl-].[Cl][Pt].[NH2-].[NH2-].c1ccncc1 | 0.987 (inactive) | 0.925 | 9550 | 9680 | -1 (inactive) | – | – | – |
| CC1(C)SC2C(N=CN3CCCCCC3)C(=O)N2C1C(=O)O (centres undefined) | 0.941 (inactive) | 1.42 | 9640 | 10200 | 0.33 (inactive) | – | – | – |
| COc1cc(CC(CO)C(CO)Cc2ccc(O)c(OC)c2)ccc1O (centres undefined) | 1.4 (inactive) | 0.831 | 8290 | 5940 | 0.405 (inactive) | – | – | – |
| CCC(C)C(=O)OC1CCC=C2C=CC(C)C(CCC3CC(O)CC(=O)O3)C21 (centres undefined) | 0.968 (inactive) | 0.887 | 1480 | 1530 | -0.74 (inactive) | – | – | – |
| CC(C)(C)NC(=O)C1CN(Cc2cccnc2)CCN1CC(O)CC(Cc1ccccc1)C(=O)NC1c2ccccc2CC1O (centres undefined) | 0.967 (inactive) | 1.5 | 9380 | 9700 | 1.61 (inactive) | – | – | – |
| CN1CC(=O)N/C1=N\C(=O)Nc1cccc(Cl)c1 | 1.1 (inactive) | 0.699 | 10900 | 9930 | 0.545 (inactive) | – | – | – |
| CC(=O)OC1CC2CCC3C(CCC4(C)C3CC([N+]3(C)CCCCC3)C4OC(C)=O)C2(C)CC1[N+]1(C)CCCCC1 (centres undefined) | 0.885 (inactive) | 2.7 | 8890 | 10000 | 0.825 (inactive) | – | – | – |
| CC(CCC(=O)O)C1CCC2C3C(=O)CC4CC(=O)CC[C@]4(C)C3CC(=O)[C@]12C (some centres undefined) | 0.951 (inactive) | 0.625 | 9350 | 9830 | 0.29 (inactive) | – | – | – |
| COc1ccc2c3c1OC1CC(O)C=C[C@@]31CCN(C)C2 (some centres undefined) | 0.977 (inactive) | 1.4 | 9660 | 9890 | 0.92 (inactive) | – | – | – |
| CC(C)(C)C(O)C=Cc1ccc2c(c1)OCO2 (centres undefined) | 1.46 (inactive) | 0.768 | 8470 | 5780 | -0.12 (inactive) | – | – | – |
| CCC(=O)O[C@]1(C(=O)SCF)C(C)CC2C3CC(F)C4=CC(=O)C=C[C@]4(C)[C@@]3(F)C(O)C[C@@]21C (some centres undefined) | 0.897 (inactive) | 1.65 | 6980 | 7780 | 1.79 (inactive) | – | – | – |
| O=C1c2cccc3c2C(CCC3)CN1C1CN2CCC1CC2 (centres undefined) | 1.56 (inactive) | 0.609 | 5340 | 3420 | -0.005 (inactive) | – | – | – |
| C=CCC1C=C(C)CC(C)CC(OC)C2O[C@@](O)(C(=O)C(=O)N3CCCCC3C(=O)OC(C(C)=CC3CCC(O)C(OC)C3)C(C)C(O)CC1=O)C(C)CC2OC (some centres undefined) | 1.03 (inactive) | 1.03 | 5920 | 5760 | 0.96 (inactive) | – | – | – |
| Cc1ccsc1C(=CCCN1CCCC(C(=O)O)C1)c1sccc1C (centres undefined) | 0.928 (inactive) | 1.05 | 8550 | 9210 | 1.02 (inactive) | – | – | – |
| CC[C@@H]1Cc2cc(O)ccc2C2=C1c1ccc(O)cc1C[C@H]2CC | 1.3 (inactive) | 0.93 | 4580 | 3520 | -0.765 (inactive) | -0.02 h (inactive) | 0% (inactive) | 1 (inactive) |
| CN(C)C(=O)/N=N/C(=O)N(C)C | 1.04 (inactive) | 1.27 | 10000 | 9690 | -1.03 (inactive) | 0.015 h (inactive) | – | – |
